In PubChem BioAssay (NCI):
Compounds without any hit were thinned out: in the full panel of roughly 83,000, 20% have a hit.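 Note: values are percent growth. 100 is the growth of untreated cells, values between 100 and 0 indicate rising inhibition; between -100 and 0 indicates cell death.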 A number with no mark means an inactive call. Activity calls are given as the source filed them. *1 amine or outer side, *2 acyl side, *3 side chain or, on linkers, in order; H or OH if unused. Where a SMILES comes first, the peptide text is derived from it. Bridges are numbered along the chain shown (N, C = ends). Roman numbers before positions name the chains, in order. [ ]: non-standard residue; d: D form. Actinocin(1to9) = Cc1c2oc3c(C)ccc(C(=O)[*:2])c3nc-2c(C(=O)[*:1])c(N)c1=O; NMeV = CN[CH](C(=O)O)C(C)C; Sar = CNCC(=O)O

These compounds were tested on SNB-19 CNS (assay: NCI-60 one-dose screen, 48 h (100 = growth as untreated, 0 = no growth, -100 = all killed)). Settings: 10 µM unless noted.
Procedure: Growth inhibition of the SNB-19 human tumor cell line is measured as a screen for anti-cancer activity. Cells are grown in 96 well plates and exposed to the test compound for 48 hours. Compounds are tested at a single concentration, which is 10^-5 M for most compounds. The reported endpoint is percent growth (GI% or GIPRCNT), where numbers from 0 - 100% represent growth inhibition, and numbers from -100% - 0 represent cell death. For example, a value of 40 represents 60% growth inhibition. A value of 0 means no net growth occurred over the course of the experiment. A value of -40 indicates 40% of cells at the beginning of the experiment died by the end of the experiment. A value of -100 means all cells are dead at the end of the experiment.
NCI-60 Human Tumor Cell Lines Screen was performed using the standard one-dose NCI protocol, which is described in more detail at https://dtp.cancer.gov/discovery_development/nci-60/default.htm.
Compounds with GIPRCNT values below 10 were considered active. Activity score was based on GIPRCNT using the following formula: […]
Score is 0 for GIPRCNT values of 100 or above, 50 for GIPRCNT values of 0, and 100 for GIPRCNT values of -100.
For `C[n+]1ccccc1C[n+]1ccccc1`, the growth was 104%. For `Cc1ccc(NC2=CC(=O)C(=O)c3ccccc32)cc1`, the growth was 28.4%. `CCOc1cc(F)c([N+](=O)[O-])cc1[N+](=O)[O-]` showed a growth of 92.2%. For `CC/C(=C(/CC)c1ccc(O)cc1)c1ccc(O)cc1`, the growth was 72.7%. `Cc1ccc2cccc(OC(=O)Nc3cccc(C(F)(F)F)c3)c2n1` gave a growth of 72.1%. Compound `CC1C(c2ccccc2)OCCN1C(=S)Nc1ccc(S(=O)(=O)N2CCCCC2)cc1` (stereo not given) has a growth of 102%. Work on `O=[N+]([O-])c1ccc2c(c1)Cc1ccccc1-2` yielded a growth of 94.9%. For `CCOC(=O)NC(/C=C/c1ccccc1)NC(=O)OCC`, the growth was 98.4%. `COC(=O)c1ccc(=O)c2nc3/c(=C/O)c(O)cc(=O)c3[nH]c12` gave a growth of 11.6%. With `NC(CS/C(Cl)=C/Cl)C(=O)O` (stereo not given) the growth was 85.9%. `[Cl-].[Rh+3].c1ccc(-c2ccnc3c2ccc2c(-c4ccccc4)ccnc23)cc1.c1ccc(-c2ccnc3c2ccc2c(-c4ccccc4)ccnc23)cc1.c1ccc(-c2ccnc3c2ccc2c(-c4ccccc4)ccnc23)cc1` gave a growth of 57.5%. `COC1=CC(=O)c2c(O)c3c(c(O)c2C1=O)CC(C)(O)OC3` (stereo not given) was tested, and the growth was 7.01% (active). `CN(Cc1ccccc1)c1ccc(SC#N)cc1` gave a growth of 93.3%. Compound `COc1ccc(C(OCC2OC(n3ccc(NC(=O)c4ccccc4)nc3=O)C(O)C2O)(c2ccccc2)c2ccccc2)cc1` (stereo not given) has a growth of 54.7%. `Oc1ccc(Cl)cc1C(c1cc(Cl)ccc1O)C(Cl)(Cl)Cl` was tested, and the growth was 24%. Compound `C/C(=N/NC(N)=S)c1ccc(C)cc1` has a growth of 104%. `O=C(/C=C/C(Cl)(Cl)Cl)Nc1ccc(Cl)cc1` showed a growth of 103%. For `CCCN(CCC)C(=O)c1ccc(C)cc1`, the growth was 98.2%. For `CCC(C)C1NC(=O)C(NC(=O)c2c3nc4c(C(=O)NC5C(=O)NC(C(C)CC)C(=O)N6CCCC6C(=O)N(C)CC(=O)N(C)C(C(C)C)C(=O)OC5C)ccc(C)c4oc-3c(C)c(=O)c2N)C(C)OC(=O)C(C(C)C)N(C)C(=O)CN(C)C(=O)C2CCCN2C1=O` (stereo not given) (I: TIP[Sar][NMeV] / II: TIP[Sar][NMeV]; ester I:1-I:C, II:1-II:C; linker I:N-II:N via Actinocin(1to9); configuration not given here), the growth was 4.27% (active). `S=c1[nH]c2cc(Cl)ccc2s1` showed a growth of 94%. In the case of `OCCOSCCO`, the growth is reported as 110%. In the case of `CCc1cnc2ccccc2c1/C=C/c1ccc(N(C)C)cc1`, the growth is reported as 41.1%. For `COC(=O)Nc1nc2ccc(C3(c4ccc(F)cc4)OCCO3)cc2[nH]1`, the growth was 89.1%. Work on `CCC(C)(O)Cc1ccc(Cl)cc1` (stereo not given) yielded a growth of 102%. Work on `COc1ccc(NC(=O)/C(=C/N2C(=O)/C(=C/c3ccc(OC)c(OC)c3)NC2=S)C(C)=O)cc1` yielded a growth of 73%. `CC12CCC(O)CC1=CCC1C2CCC2(C)C3=NN=CC3CC12` (stereo not given) gave a growth of 103%. With `CN(C)CCSC1=Nc2ccc(Cl)cc2C(c2ccccc2Cl)N(C)C1` (stereo not given) the growth was 63.1%. `O=C1/C(=C/c2ccccc2)CCC/C1=C\c1ccccc1` showed a growth of 94.6%. Work on `O=C(c1ccc(O)c(Br)c1)c1ccc(O)c(Br)c1` yielded a growth of 94.3%. With `CC[n+]1ccc(Nc2ccc(NC(=O)c3ccc(Nc4cc[n+](CC)c5ccc([N+](=O)[O-])cc45)cc3)cc2)cc1` the growth was 71.6%. For `CN1CSC(=S)N(Cc2ccccc2)C1`, the growth was 95.5%. `S=C(S)OCN1CCOCC1` showed a growth of 103%. `Clc1ccc(Cc2nc3ccccc3s2)cc1` was tested, and the growth was 121%. `CCCOS(=O)(=O)c1ccccc1` was tested, and the growth was 103%. With `CC(=O)C1Cc2ccccc2C1=O` (stereo not given) the growth was 98%. `CCOC(=O)C1=NN(c2ccccc2)C(=O)/C1=C\N1C(=O)/C(=C/c2cccc(O)c2)SC1=S` was tested, and the growth was 94.4%. `CC(/C=N/NC(N)=S)Cc1ccc(C(C)C)cc1` (stereo not given) showed a growth of 69.3%. `CC(O)C(O)C(O)C(O)C(O)C(=O)NNc1ccccc1` (stereo not given) showed a growth of 97.1%. Compound `COc1ccc2c(c1OC)OCC(CN(C)C)C2=O` (stereo not given) has a growth of 99.1%. Work on `COc1ccc(C(Cn2ccnc2)Sc2ccc(Cl)c(Cl)c2)cc1` (stereo not given) yielded a growth of 98.6%.
